Results on 7 molecules are retold here after PubChem BioAssay (EPA / NIEHS).

As a reminder, the AC50 is the midpoint of the concentration-response curve, whichever way the signal moves.

Assay [1] is described as follows: BSK_hDFCGF_SRB: Viability Assessment in the BioMAP Diversity Plus: hDFCGF Assay (AID 2283061).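 Also: cells exposed to compound for 24 h before the read.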 The settings on record: primary human foreskin fibroblasts. In short, it runs like this: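 Readout is SRB absorbance at 560 nm, reflecting total protein in parallel cultures of human foreskin fibroblasts harvested 24 h after chemical dosing. Activity was fitted bidirectionally relative to DMSO.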

Read-out in assay [2]: TIMP metallopeptidase inhibitor 1 (TIMP1), TIMP1 (gene 7076)
Put plainly: BSK_hDFCGF_TIMP1: BioMAP Diversity Plus: hDFCGF Assay for TIMP metallopeptidase inhibitor 1 (TIMP1) Biomarker Activity (AID 2283062). The settings on record: primary human foreskin fibroblasts; actives raise or lower the signal. An outline of the steps:
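Human skin fibroblasts (primary), hDFCGF system; compound exposure 24 h; TIMP-1 by ELISA; bidirectional fit vs DMSO negative control; overt cytotoxicity by SRB in parallel wells.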

Read-out in assay [3]: Monokine induced gamma interferon (MIG), CXCL9 (gene 4283)
Put plainly: BSK_hDFCGF_MIG: BioMAP Diversity Plus: hDFCGF Assay for Monokine induced gamma interferon (MIG) Biomarker Activity (AID 2283063). The settings on record: primary human foreskin fibroblasts; actives raise or lower the signal. An outline of the steps:
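Chemicals were added to primary human foreskin fibroblast cultures, which were sampled 24 h later. MIG levels were then quantified by ELISA and responses fitted in both directions relative to DMSO.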

Read-out in assay [4]: Matrix Metallopeptidase 1 (MMP1), MMP1 (gene 4312)
Put plainly: BSK_hDFCGF_MMP1: BioMAP Diversity Plus: hDFCGF Assay for Matrix Metallopeptidase 1 (MMP1) Biomarker Activity (AID 2283064). The settings on record: primary human foreskin fibroblasts; actives raise or lower the signal. An outline of the steps:
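MMP1 levels quantified by ELISA 24 h after dosing human dermal fibroblast cultures, with parallel SRB total-protein staining for overt cytotoxicity. Data fitted in both directions against DMSO baseline.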

Read-out in assay [5]: Vascular cell adhesion molecule 1 (VCAM1), VCAM1 (gene 7412)
Put plainly: BSK_hDFCGF_VCAM1: BioMAP Diversity Plus: hDFCGF Assay for Vascular cell adhesion molecule 1 (VCAM1) Biomarker Activity (AID 2283065).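 As to AC50: VCAM-1 protein level quantified by ELISA after 24 h chemical exposure.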 The settings on record: primary human foreskin fibroblasts; actives raise or lower the signal. An outline of the steps: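 Human foreskin fibroblast primary cells, chemical exposure 24 h; VCAM-1 by ELISA; bidirectional fit, DMSO = negative control/baseline.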

Read-out in assay [6]: Plasminogen activator inhibitor-1 (PAI1), SERPINE1 (gene 5054)
The experiment in a line: BSK_hDFCGF_PAI1: BioMAP Diversity Plus: hDFCGF Assay for Plasminogen activator inhibitor-1 (PAI1) Biomarker Activity (AID 2283066). The settings on record: primary human foreskin fibroblasts; actives raise or lower the signal. An outline of the steps:
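PAI-1 levels in human dermal foreskin fibroblasts were quantified by ELISA 24 h after dosing, with gain or loss analysed against DMSO. Overt cytotoxicity was checked by sulforhodamine B total-protein staining in parallel cultures.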

Read-out in assay [7]: Intercellular Adhesion Molecule 1 (ICAM1), ICAM1 (gene 3383)
Put plainly: BSK_KF3CT_ICAM1: BioMAP Diversity Plus: KF3CT Assay for Intercellular Adhesion Molecule 1 (ICAM1) Biomarker Activity (AID 2283067). The settings on record: primary human keratinocytes with fibroblasts; actives raise or lower the signal. An outline of the steps:
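ICAM-1 levels are measured by ELISA 24 h after dosing a primary human co-culture of keratinocytes and foreskin fibroblasts. Activity in either direction is fitted relative to DMSO vehicle.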

Read-out in assay [8]: Interferon-gamma inducible Protein 10 (IP10), CXCL10 (gene 3627)
Put plainly: BSK_KF3CT_IP10: BioMAP Diversity Plus: KF3CT Assay for Interferon-gamma inducible Protein 10 (IP10) Biomarker Activity (AID 2283068). The settings on record: primary human keratinocytes with fibroblasts; actives raise or lower the signal. An outline of the steps: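 Signal is secreted/surface IP-10 by ELISA in a human primary skin co-culture of keratinocytes and foreskin fibroblasts, taken 24 h post-dosing; DMSO served as negative control.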

Read-out in assay [9]: Interleukin-1 alpha (IL1a), IL1A (gene 3552)
Put plainly: BSK_KF3CT_IL1a: BioMAP Diversity Plus: KF3CT Assay for Interleukin-1 alpha (IL1a) Biomarker Activity (AID 2283070). The settings on record: primary human keratinocytes with fibroblasts; actives raise or lower the signal. An outline of the steps: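 IL-1a was detected by ELISA 24 h after chemical treatment of a co-culture of human skin keratinocytes and foreskin fibroblasts. Gain or loss of signal was fitted against the DMSO baseline.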

Read-out in assay [10]: C-C motif chemokine 2 (Homo sapiens) (UniProt P13500)
The experiment in a line: BSK_KF3CT_MCP1: BioMAP Diversity Plus: KF3CT Assay for Monocyte Chemoattractant Protein 1 (MCP1/CCL2) Biomarker Activity (AID 2283073). The settings on record: primary human keratinocytes with fibroblasts; actives raise or lower the signal. In short, it runs like this:
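ELISA readout of MCP-1 after 24 h chemical dosing of a human skin primary co-culture of keratinocytes and foreskin fibroblasts. Activity was fitted in both directions against DMSO.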

Read-out in assay [11]: Matrix Metallopeptidase 9 (MMP9), MMP9 (gene 4318)
Put plainly: BSK_KF3CT_MMP9: BioMAP Diversity Plus: KF3CT Assay for Matrix Metallopeptidase 9 (MMP9) Biomarker Activity (AID 2283074).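 As to AC50: MMP9 protein level quantified by ELISA in the co-culture.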 The settings on record: primary human keratinocytes with fibroblasts; actives raise or lower the signal. An outline of the steps: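 MMP-9 quantified by ELISA after 24 h chemical treatment of primary human skin keratinocyte/fibroblast co-cultures; gain or loss fitted against DMSO, with parallel SRB staining (0.1% SRB, 560 nm) for overt cytotoxicity.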

Read-out in assay [12]: urokinase plasminogen activator (uPA), PLAU (gene 5328)
Put plainly: BSK_KF3CT_uPA: BioMAP Diversity Plus: KF3CT Assay for urokinase plasminogen activator (uPA) Biomarker Activity (AID 2283075). The settings on record: primary human keratinocytes with fibroblasts; actives raise or lower the signal. In short, it runs like this:
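ELISA read-out of uPA 24 h after dosing human skin keratinocytes co-cultured with foreskin fibroblasts. Signal change fitted both ways relative to DMSO; sulforhodamine B on parallel cultures marks overt cytotoxicity.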

Read-out in another assay: CD40, CD40 (gene 958)
The experiment in a line: BSK_LPS_CD40: BioMAP Diversity Plus: LPS Assay for CD40 Biomarker Activity (AID 2283076). The settings on record: primary human HUVEC with PBMC; actives raise or lower the signal. In short, it runs like this: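 Cells were dosed, incubated 24 h, then assayed for CD40 by ELISA. Gain or loss of signal was analysed relative to DMSO controls. The culture paired human umbilical vein endothelium with peripheral blood mononuclear cells.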

Read-out in assay [13]: E-selectin (Homo sapiens) (UniProt P16581)
Put plainly: BSK_LPS_Eselectin: BioMAP Diversity Plus: LPS Assay for Eselectin Biomarker Activity (AID 2283077). The settings on record: primary human HUVEC with PBMC; actives raise or lower the signal. In short, it runs like this: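 Primary human vascular co-culture (endothelium plus PBMC) was dosed with chemical, then E-selectin quantified by ELISA at 24 h. Endpoint values derive from bidirectional curve fitting relative to DMSO.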

Read-out in assay [14]: Interleukin-8 (IL8), CXCL8 (gene 3576)
The experiment in a line: BSK_LPS_IL8: BioMAP Diversity Plus: LPS Assay for Interleukin-8 (IL8) Biomarker Activity (AID 2283078). The settings on record: primary human HUVEC with PBMC; actives raise or lower the signal. An outline of the steps:
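Readout is IL-8 by ELISA, taken 24 h after compounds were added to LPS-stimulated endothelial/PBMC co-cultures. Both increases and decreases relative to DMSO control were scored through bidirectional fitting.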

A short description of assay [15]: BSK_LPS_SRB: Viability Assessment in the BioMAP Diversity Plus: LPS Assay (AID 2283079).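 Also: total protein by sulforhodamine B absorbance as a cytotoxicity measure; measured one day after compound addition; fitted in both directions against DMSO so loss or gain of signal counts.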 The settings on record: primary human HUVEC with PBMC. An outline of the steps:
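Readout is SRB absorbance at 560 nm (0.1% stain, TCA-fixed parallel cultures) as a total-protein cytotoxicity measure. Cells: primary human umbilical vein endothelium plus peripheral blood mononuclear cells, 24 h after chemical exposure; DMSO served as baseline.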

Read-out in assay [16]: Interleukin-1 alpha (IL1a), IL1A (gene 3552)
The experiment in a line: BSK_LPS_IL1a: BioMAP Diversity Plus: LPS Assay for Interleukin-1 alpha (IL1a) Biomarker Activity (AID 2283080). The settings on record: primary human HUVEC with PBMC; actives raise or lower the signal. An outline of the steps:
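ELISA read-out of IL-1 alpha from a human primary vascular co-culture (endothelium plus PBMC) under LPS, sampled 24 hours post-dosing. Activity was fitted in both directions relative to DMSO controls.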

Assay [17] in a line: BSK_KF3CT_SRB: Viability Assessment in the BioMAP Diversity Plus: KF3CT Assay (AID 2283069).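 Also: read 24 h after compound addition.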 The settings on record: primary human keratinocytes with fibroblasts. In short, it runs like this: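 Cytotoxicity was gauged by SRB staining (0.1% SRB, 10% TCA fixation, 560 nm) of parallel cultures at 24 h. The cells were primary human skin keratinocytes co-cultured with fibroblasts, and activity was fitted in both directions against DMSO.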

Read-out in assay [18]: TIMP metallopeptidase inhibitor 2 (TIMP2), TIMP2 (gene 7077)
The experiment in a line: BSK_KF3CT_TIMP2: BioMAP Diversity Plus: KF3CT Assay for TIMP metallopeptidase inhibitor 2 (TIMP2) Biomarker Activity (AID 2283071). The settings on record: primary human keratinocytes with fibroblasts; actives raise or lower the signal. An outline of the steps: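 TIMP-2 measured by ELISA at 24 h in human keratinocyte/fibroblast primary co-cultures exposed to chemicals. Both increases and decreases were fitted against DMSO. Parallel cultures were stained with SRB for total protein as an overt-cytotoxicity check.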

Read-out in assay [19]: Transforming growth factor beta 1 (TGFb1), TGFB1 (gene 7040)
Put plainly: BSK_KF3CT_TGFb1: BioMAP Diversity Plus: KF3CT Assay for Transforming growth factor beta 1 (TGFb1) Biomarker Activity (AID 2283072). The settings on record: primary human keratinocytes with fibroblasts; actives raise or lower the signal. In short, it runs like this:
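ELISA quantifies TGF-b1 at 24 h post-dose in a primary human skin co-culture of keratinocytes and fibroblasts, with gain or loss judged against DMSO. Parallel SRB total-protein staining flags overt cytotoxicity.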

Activity calls are given as the source filed them. The calls were made as follows: active = hit-call score of the fitted dose curve at least 0.9, where 1 is the maximum; inactive = score below 0.9.

E-selectin (Homo sapiens), sequence (P16581 whole entry, looked up): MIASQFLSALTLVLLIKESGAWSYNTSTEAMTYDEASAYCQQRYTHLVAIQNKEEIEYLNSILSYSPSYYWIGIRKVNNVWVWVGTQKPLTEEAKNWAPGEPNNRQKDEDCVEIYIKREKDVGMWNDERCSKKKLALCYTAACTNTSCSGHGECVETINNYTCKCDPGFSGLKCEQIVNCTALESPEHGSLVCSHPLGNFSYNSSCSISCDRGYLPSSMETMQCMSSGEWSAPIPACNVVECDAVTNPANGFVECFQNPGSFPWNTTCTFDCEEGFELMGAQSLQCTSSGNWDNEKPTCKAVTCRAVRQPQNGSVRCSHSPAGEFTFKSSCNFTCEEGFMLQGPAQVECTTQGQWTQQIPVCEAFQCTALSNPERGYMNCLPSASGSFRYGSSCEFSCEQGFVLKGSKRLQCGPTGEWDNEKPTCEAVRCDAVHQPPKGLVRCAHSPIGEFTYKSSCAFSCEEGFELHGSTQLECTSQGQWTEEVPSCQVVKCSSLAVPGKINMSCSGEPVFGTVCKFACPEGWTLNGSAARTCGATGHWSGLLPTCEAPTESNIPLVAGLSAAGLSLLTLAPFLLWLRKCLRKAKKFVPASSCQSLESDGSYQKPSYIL

Take `CC1=C(/C=C/C(C)=C/C=C/C(C)=C/CO)C(C)(C)CCC1`: the AC50 in [1] was 37.8 µM (active); in assay [3], 27 µM (active); in [5], 20.9 µM (active); in [6], 20.9 µM (active); in assay [8], 31.4 µM (active); in assay [11], 32.3 µM (active). For the same molecule, in [13], the AC50 is 4.25 µM (active). Further, the outcome in assay [2], in [4], in [7], in [9], in assay [10] and in assay [12] was inactive. In addition, the outcome with CD40, CD40 (gene 958) was “inactive”; in assay [14] it was “inactive”; in [15] it was “inactive”; in assay [16], “inactive”.
As for `NCCO`, the outcome in assay [1], in [2], in [3], in assay [4], in assay [5] and in assay [6] was inactive. The result in [7], in assay [8], in [17], in [9], in assay [18] and in assay [10] was inactive. The result in assay [11], in [12], in [13], in assay [14], in [15] and in assay [16] was inactive.
Consider `O=[N+]([O-])C(CO)(CO)CO`, for which the outcome in [1], in [2], in assay [3], in assay [4], in assay [5] and in [6] was inactive. The outcome in [7], in assay [8], in [9], in [19], in [10] and in assay [11] was inactive. Also, the outcome was “inactive” in assay [12]; “inactive” with CD40, CD40 (gene 958); “inactive” in [13]; “inactive” in [14]; “inactive” in assay [15]; “inactive” in assay [16].
Consider `CC(=O)Oc1ccccc1C(=O)O`, for which the outcome in assay [1], in [2], in [3], in assay [4], in [5] and in assay [6] was inactive. Moreover, the result in assay [7], in [8], in assay [9], in assay [18], in [10] and in [11] was inactive. Moreover, the result in assay [12], in [13], in assay [14], in [15] and in [16] was inactive.
As for `FC(F)(F)C(F)(F)C(F)(F)C(F)(F)C(F)(F)C(F)(F)CCI`, the result in assay [1], in [2], in assay [3], in assay [4], in [5] and in assay [6] was inactive. In addition, the outcome in assay [7], in assay [8], in assay [17], in assay [9], in [18] and in assay [19] was inactive. Besides, the result in assay [10], in assay [11], in assay [12], in [13], in [14] and in [15] was inactive. For the same molecule, the outcome in [16] was inactive.
For the molecule `COc1ccc2c(c1)c(CC(=O)O)c(C)n2C(=O)c1ccc(Cl)cc1`, the outcome in assay [1], in assay [2], in assay [3], in assay [4], in assay [5] and in assay [6] was inactive. For the same molecule, the result in [7], in [8], in assay [9], in assay [18], in assay [19] and in [10] was inactive. For the same molecule, the outcome in assay [11] is “inactive”; in assay [12] it was “inactive”; in the assay with CD40, CD40 (gene 958), “inactive”; in assay [13] it was “inactive”; in assay [14] it was “inactive”; in assay [15] it was “inactive”. In addition, in assay [16], the result was inactive.
In the case of `CCCc1cc(=O)[nH]c(=S)[nH]1`, the result in assay [1], in assay [2], in assay [3], in assay [4], in assay [5] and in [6] was inactive. The result in assay [7], in assay [8], in [9], in assay [19], in [10] and in assay [11] was inactive. In addition, the outcome in assay [12], in assay [13], in [14], in assay [15] and in [16] was inactive.
